Reference: PubChem BioAssay (EPA / NIEHS)
Values joined by “and” are separate entries in the source; they are usually repeats but may differ in a detail not shown here. Equal entries are not always repeated. Some compounds were tested as several samples or in several runs, with calls that do not always agree. Active and inactive are the calls of the source. Rule for the calls: active = hit-call score of the fitted dose curve at least 0.9, where 1 is the maximum; inactive = score below 0.9.

Key:
[1] = read-out: Interleukin-6 (IL6), IL6 (gene 3569); test: BSK_CASM3C_IL6: BioMAP Diversity Plus: CASM3C Assay for Interleukin-6 (IL6) Biomarker Activity for (AID 2283040); conditions: primary human coronary artery smooth muscle cells; actives raise or lower the signal
[2] = read-out: Tissue plasminogen activator (tPA), PLAT (gene 5327); test: BSK_BE3C_tPA: BioMAP Diversity Plus: BE3C Assay for Tissue plasminogen activator (tPA) Biomarker Activity (AID 2283041); conditions: primary human bronchial epithelial cells; actives raise or lower the signal
How it was run: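 Primary human bronchial epithelial cells in the BE3C system, exposed to compound for 24 h. tPA was quantified by ELISA; DMSO served as baseline, with gain or loss of signal fitted. Cytotoxicity checked in parallel cultures by SRB total-protein staining.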

[3] = read-out: Interleukin-8 (IL8), CXCL8 (gene 3576); test: BSK_CASM3C_IL8: BioMAP Diversity Plus: CASM3C Assay for Interleukin-8 (IL8) Biomarker Activity (AID 2283042); conditions: primary human coronary artery smooth muscle cells; actives raise or lower the signal;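 note: IL-8 protein level quantified by ELISA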
[4] = read-out: Human Leukocyte Antigen - DR isotype (HLADR), HLA-DRA (gene 3122); test: BSK_CASM3C_HLADR: BioMAP Diversity Plus: CASM3C Assay for Human Leukocyte Antigen - DR isotype (HLADR) Biomarker Activity (AID 2283043); conditions: primary human coronary artery smooth muscle cells; actives raise or lower the signal;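 note: cell-surface HLA-DR protein level quantified by ELISA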
[5] = read-out: Macrophage colony-stimulating factor (MCSF), CSF1 (gene 1435); test: BSK_CASM3C_MCSF: BioMAP Diversity Plus: CASM3C Assay for Macrophage colony-stimulating factor (MCSF) Biomarker Activity (AID 2283044); conditions: primary human coronary artery smooth muscle cells; actives raise or lower the signal;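 note: M-CSF protein amount quantified by ELISA after 24 h exposure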
[6] = read-out: Low-density lipoprotein receptor (LDLR), LDLR (gene 3949); test: BSK_CASM3C_LDLR: BioMAP Diversity Plus: CASM3C Assay for Low-density lipoprotein receptor (LDLR) Biomarker Activity (AID 2283045); conditions: primary human coronary artery smooth muscle cells; actives raise or lower the signal;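 note: LDLR protein level on the cell surface quantified by ELISA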
[7] = read-out: Monocyte Chemoattractant Protein-1 (MCP1), CCL2 (gene 6347); test: BSK_CASM3C_MCP1: BioMAP Diversity Plus: CASM3C Assay for Monocyte Chemoattractant Protein-1 (MCP1) Biomarker Activity (AID 2283046); conditions: primary human coronary artery smooth muscle cells; actives raise or lower the signal;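 note: MCP-1 level quantified by ELISA 24 h after dosing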
[8] = BSK_CASM3C_Proliferation: Cell Proliferation Assessment in the BioMAP Diversity Plus: CASM3C Assay (AID 2283047); conditions: primary human coronary artery smooth muscle cells;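 note: sulforhodamine B total protein stain as relative cell number at 560 nm; sub-confluent cells exposed 48 h before staining; fitted both ways against DMSO so gain or loss of cell number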
[9] = read-out: Monokine induced gamma interferon (MIG), CXCL9 (gene 4283); test: BSK_CASM3C_MIG: BioMAP Diversity Plus: CASM3C Assay for Monokine induced gamma interferon (MIG) Biomarker Activity (AID 2283048); conditions: primary human coronary artery smooth muscle cells; actives raise or lower the signal;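 note: MIG protein level measured by ELISA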
[10] = read-out: serum amyloid A (SAA), SAA1 (gene 6288); test: BSK_CASM3C_SAA: BioMAP Diversity Plus: CASM3C Assay for serum amyloid A (SAA) Biomarker Activity (AID 2283049); conditions: primary human coronary artery smooth muscle cells; actives raise or lower the signal;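 note: SAA protein level quantified by ELISA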
[11] = BSK_CASM3C_SRB: Viability Assessment in the BioMAP Diversity Plus: CASM3C Assay (AID 2283050); conditions: primary human coronary artery smooth muscle cells
[12] = read-out: Thrombomodulin, THBD (gene 7056); test: BSK_CASM3C_Thrombomodulin: BioMAP Diversity Plus: CASM3C Assay for Thrombomodulin Biomarker Activity (AID 2283051); conditions: primary human coronary artery smooth muscle cells; actives raise or lower the signal;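 note: thrombomodulin protein level measured by ELISA 24 h after dosing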
[13] = read-out: Tissue Factor, F3 (gene 2152); test: BSK_CASM3C_TissueFactor: BioMAP Diversity Plus: CASM3C Assay for Tissue Factor Biomarker Activity (AID 2283052); conditions: primary human coronary artery smooth muscle cells; actives raise or lower the signal;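 note: cell surface tissue factor protein level read by ELISA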
[14] = read-out: Interferon-gamma inducible Protein 10 (IP10), CXCL10 (gene 3627); test: BSK_hDFCGF_IP10: BioMAP Diversity Plus: hDFCGF Assay for Interferon-gamma inducible Protein 10 (IP10) Biomarker Activity (AID 2283053); conditions: primary human foreskin fibroblasts; actives raise or lower the signal
How it was run: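 Primary human foreskin fibroblasts exposed to chemicals for 24 h. IP-10 measured by ELISA; changes fitted bidirectionally against DMSO baseline.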

[15] = read-out: Urokinase-type plasminogen activator receptor (uPAR), PLAUR (gene 5329); test: BSK_CASM3C_uPAR: BioMAP Diversity Plus: CASM3C Assay for Urokinase-type plasminogen activator receptor (uPAR) Biomarker Activity (AID 2283054); conditions: primary human coronary artery smooth muscle cells; actives raise or lower the signal;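 note: cell-surface uPAR protein level quantified by ELISA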
[16] = read-out: Vascular cell adhesion molecule 1 (VCAM1), VCAM1 (gene 7412); test: BSK_CASM3C_VCAM1: BioMAP Diversity Plus: CASM3C Assay for Vascular cell adhesion molecule 1 (VCAM1) Biomarker Activity (AID 2283055); conditions: primary human coronary artery smooth muscle cells; actives raise or lower the signal;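 note: VCAM-1 protein level quantified by ELISA on the cells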
[17] = read-out: Collagen III, COL3A1 (gene 1281); test: BSK_hDFCGF_CollagenIII: BioMAP Diversity Plus: hDFCGF Assay for Collagen III Biomarker Activity (AID 2283056); conditions: primary human foreskin fibroblasts; actives raise or lower the signal
How it was run: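 Cells: human foreskin fibroblasts, primary. Dosing followed by 24 h incubation, then ELISA for collagen III. Both increases and decreases scored relative to DMSO.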

[18] = read-out: Epidermal growth factor receptor (EGFR), EGFR (gene 1956); test: BSK_hDFCGF_EGFR: BioMAP Diversity Plus: hDFCGF Assay for Epidermal growth factor receptor (EGFR) Biomarker Activity (AID 2283057); conditions: primary human foreskin fibroblasts; actives raise or lower the signal
How it was run: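 Primary human foreskin fibroblasts (hDFCGF system), sampled 24 h after dosing; EGFR quantified by ELISA. Bidirectional fit relative to DMSO baseline; SRB total-protein staining in parallel cultures for cytotoxicity.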

[19] = read-out: Interleukin-8 (IL8), CXCL8 (gene 3576); test: BSK_hDFCGF_IL8: BioMAP Diversity Plus: hDFCGF Assay for Interleukin-8 (IL8) Biomarker Activity (AID 2283058); conditions: primary human foreskin fibroblasts; actives raise or lower the signal
How it was run: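 IL-8 levels from compound-treated primary human fibroblasts were read by ELISA at 24 h, with DMSO serving as baseline for bidirectional fitting.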

[20] = BSK_hDFCGF_Proliferation: Cell Proliferation Assessment in the BioMAP Diversity Plus: hDFCGF Assay (AID 2283059); conditions: primary human foreskin fibroblasts;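 note: curves fitted for both rise and fall of signal versus DMSO baseline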
How it was run: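 Steps: dose primary human dermal fibroblasts (foreskin); […] fix in 10% TCA; stain with 0.1% SRB; read 560 nm; fit gain or loss of signal against DMSO.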

Measured: AC50

C=CC(=O)OCC(F)(F)C(F)(F)C(F)(F)C(F)(F)COC(=O)C=C
inactive: [1] | [2] | [3] | [4] | [6] | [12] | [17] | [18]
active: [1] 7.96 µM | [2] 8.82 µM | [4] 17.8 µM | [5] 34.9 µM and 30 µM | [6] 12.2 µM | [7] 45.8 µM and 44 µM | [8] 18.9 µM and 31.4 µM | [9] 28.6 µM and 31 µM | [10] 22.9 µM and 16.1 µM | [11] 43 µM and 43.7 µM | [13] 52.7 µM and 47.5 µM | [14] 8.28 µM and 8.38 µM | [15] 48.9 µM and 50 µM | [16] 17.7 µM and 19.7 µM | [18] 30 µM | [19] 11.5 µM and 14.4 µM | [20] 2.13 µM and 1.2 µM

O=C(O)C(F)(F)C(F)(F)C(F)(F)C(F)(F)C(F)(F)C(F)(F)C(F)(F)C(F)(F)C(F)(F)C(F)(F)C(F)(F)C(F)(F)F
inactive: [1] | [2] | [3] | [4] | [5] | [6] | [7] | [8] | [9] | [11] | [12] | [13] | [15] | [18] | [19] | [20]
active: [4] 16.1 µM | [10] 2.34 µM and 3.54 µM | [12] 13.3 µM | [14] 1.86 µM and 1.07 µM | [16] 7.09 µM and 4.44 µM | [20] 2.47 µM

CO[Si](OC)(c1ccccc1)c1ccccc1
inactive: [2] | [3] | [9] | [12] | [14] | [18] | [19]
active: [1] 31.5 µM | [4] 39.1 µM | [5] 33.2 µM | [6] 30.8 µM | [7] 36.7 µM | [8] 34.2 µM | [10] 30.9 µM | [11] 31.1 µM | [13] 30.7 µM | [15] 29.5 µM | [16] 35.7 µM | [17] 32 µM | [20] 28.1 µM

OCCCC(F)(F)C(F)(F)C(F)(F)C(F)(F)C(F)(F)C(F)(F)C(F)(F)F
inactive: [3] | [12] | [13] | [18]
active: [1] 42.1 µM and 48.2 µM | [2] 35.7 µM and 30 µM | [3] 49 µM | [4] 23.3 µM and 49 µM | [5] 22.1 µM and 43.6 µM | [6] 43.7 µM and 45.9 µM | [7] 38.3 µM and 28.9 µM | [8] 18.4 µM and 20.3 µM | [9] 41.7 µM and 41.9 µM | [10] 37.6 µM and 22.7 µM | [11] 22.6 µM and 25.1 µM | [13] 20.8 µM | [14] 11.8 µM and 14 µM | [15] 24.5 µM and 45 µM | [16] 26.2 µM and 41.2 µM | [18] 9.95 µM | [19] 17.8 µM and 20.8 µM | [20] 6.74 µM and 7.22 µM

C=C(C)C(=O)OCCC(F)(F)C(F)(F)C(F)(F)C(F)(F)C(F)(C(F)(F)F)C(F)(F)F
inactive: all assays above

C=CC(F)(F)C(F)(F)C(F)(F)C(F)(F)C(F)(F)C(F)(F)C(F)(F)C(F)(F)F
inactive: [1] | [2] | [3] | [4] | [5] | [6] | [7] | [8] | [9] | [10] | [11] | [12] | [13] | [14] | [15] | [16] | [17] | [18] | [19] | [20]
active: [18] 0.27 µM

O=C(Cl)C(F)(F)C(F)(F)C(F)(F)C(F)(F)C(F)(F)C(F)(F)C(F)(F)C(F)(F)F
active: [2] 27.5 µM and 22.8 µM | [14] 24.8 µM and 36.7 µM and 32.9 µM | [16] 30 µM | [18] 6.36 µM and 13.7 µM | [20] 49.7 µM and 49.4 µM and 49.5 µM
inactive: [1] | [2] | [3] | [4] | [5] | [6] | [7] | [8] | [9] | [10] | [11] | [12] | [13] | [15] | [16] | [17] | [18] | [19]

CCc1ccc(C(c2ccc(CC)cc2)C(Cl)Cl)cc1
active: [2] 14.1 µM | [13] 5.97 µM | [14] 26.2 µM | [17] 20 µM | [20] 4.45 µM
inactive: all other assays above

O=S(=O)(OCC(F)F)C(F)(F)F
inactive: all assays above

Nc1ccc([N+](=O)[O-])cc1O
active: [12] 20 µM | [20] 11.1 µM
inactive: all other assays above
